About 83,000 compounds went through this panel and 20% of them were active in at least one assay; those are over-represented in the sample as a whole.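 Results are percent growth after 48 hours of single-concentration exposure. 100 means growth as in untreated cells, lower positive values show inhibition; negative values down to -100 show cell death.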 Active and inactive are the calls of the source. The calls were made as follows: active = growth percent below 10; inactive = the rest.
Tests used:
Test in all cases: NCI-60 one-dose screen, 48 h (100 = growth as untreated, 0 = no growth, -100 = all killed)
Details in all cases: 10 µM unless noted
SR leukemia = tested on: SR leukemia
RPMI-8226 leukemia = tested on: RPMI-8226 leukemia
OVCAR-8 ovarian = tested on: OVCAR-8 ovarian
OVCAR-5 ovarian = tested on: OVCAR-5 ovarian
OVCAR-4 ovarian = tested on: OVCAR-4 ovarian
SK-OV-3 ovarian = tested on: SK-OV-3 ovarian
IGROV1 ovarian = tested on: IGROV1 ovarian
OVCAR-3 ovarian = tested on: OVCAR-3 ovarian
NCI/ADR-RES ovarian = tested on: NCI/ADR-RES ovarian
HS 578T breast = tested on: HS 578T breast

Measured: growth

C/C(=N\NC(=S)N1CC2CCC(CC2)C1)c1ccccn1
active: SR leukemia -10.1% | RPMI-8226 leukemia -6.26% | OVCAR-4 ovarian -41.2% | IGROV1 ovarian 5.07% | OVCAR-3 ovarian -17.7%
inactive: OVCAR-8 ovarian 18.2% | OVCAR-5 ovarian 24.5% | SK-OV-3 ovarian 18.9% | NCI/ADR-RES ovarian 12.6%

N#CC(=C1SCS1)[N+](=O)[O-]
active: SR leukemia 7.48% | OVCAR-3 ovarian 8.46%
inactive: RPMI-8226 leukemia 32% | OVCAR-8 ovarian 18.9% | OVCAR-5 ovarian 47% | OVCAR-4 ovarian 42.6% | SK-OV-3 ovarian 55% | IGROV1 ovarian 24.5% | NCI/ADR-RES ovarian 20.2%

CN(C)c1ccc(C(=C2C=CC(=[N+](C)C)C=C2)c2ccc(N(C)C)cc2)cc1
active: SR leukemia -14.3% | RPMI-8226 leukemia -51.8% | OVCAR-8 ovarian -44.8% | OVCAR-5 ovarian -34.4% | OVCAR-4 ovarian -18.5% | SK-OV-3 ovarian -90.9% | IGROV1 ovarian -37.2% | OVCAR-3 ovarian -91.1% | NCI/ADR-RES ovarian -18.8%

CCCOC(=O)c1nc(N(CC2CCCCC2)C(=O)NC)sc1/N=C/c1ccccc1
inactive: OVCAR-8 ovarian 29% | OVCAR-5 ovarian 40% | OVCAR-4 ovarian 35.1% | SK-OV-3 ovarian 24.7% | IGROV1 ovarian 19.4%
active: SR leukemia -17.2% | RPMI-8226 leukemia -48.2% | OVCAR-3 ovarian 4.38% | NCI/ADR-RES ovarian -14%

Cc1ccc(Nc2ccc(O)c3c2C(=O)c2c(O)ccc(Nc4ccc(C)cc4)c2C3=O)cc1
inactive: SR leukemia 108% | RPMI-8226 leukemia 96.6% | OVCAR-8 ovarian 91.4% | OVCAR-5 ovarian 106% | OVCAR-4 ovarian 111% | SK-OV-3 ovarian 108% | OVCAR-3 ovarian 113% | HS 578T breast 103% | NCI/ADR-RES ovarian 107%

Oc1ccc(Cl)cc1Cc1cc(Cl)ccc1O
inactive: SR leukemia 81.4% | OVCAR-8 ovarian 20.9% | OVCAR-4 ovarian 38.7% | SK-OV-3 ovarian 84.8% | IGROV1 ovarian 41.1% | HS 578T breast 34.2%
active: RPMI-8226 leukemia -1.2% | OVCAR-3 ovarian 9.92% | NCI/ADR-RES ovarian 4.47%

COC(=O)c1cc([N+](=O)[O-])cc([N+](=O)[O-])c1Cl
inactive: SR leukemia 30.9% | RPMI-8226 leukemia 87.1% | OVCAR-8 ovarian 76.1% | OVCAR-5 ovarian 97.9% | OVCAR-4 ovarian 61% | SK-OV-3 ovarian 102% | IGROV1 ovarian 95.7% | NCI/ADR-RES ovarian 99.1%
active: OVCAR-3 ovarian -44.7%

COc1ccc(C(OCC2OC(n3ccc(NC(=O)c4ccccc4)nc3=O)C(O)C2O)(c2ccccc2)c2ccccc2)cc1 (stereo not given)
active: RPMI-8226 leukemia 3.08%
inactive: SR leukemia 12.4% | OVCAR-8 ovarian 29% | OVCAR-4 ovarian 25.9% | SK-OV-3 ovarian 75.1% | IGROV1 ovarian 33.7% | OVCAR-3 ovarian 45.6% | HS 578T breast 61.7%

O=C1C=CC(O)=CC1=P(c1ccccc1)(c1ccccc1)c1ccccc1
inactive: SR leukemia 78.8% | RPMI-8226 leukemia 74.2% | OVCAR-8 ovarian 92.4% | OVCAR-5 ovarian 74.7% | OVCAR-4 ovarian 94% | SK-OV-3 ovarian 91.5% | OVCAR-3 ovarian 102% | NCI/ADR-RES ovarian 102%

O=C1C=CC(=O)N1c1ccc(O)cc1
inactive: SR leukemia 91.7% | RPMI-8226 leukemia 91.9% | OVCAR-8 ovarian 109% | OVCAR-5 ovarian 105% | OVCAR-4 ovarian 103% | SK-OV-3 ovarian 106% | OVCAR-3 ovarian 119% | HS 578T breast 118% | NCI/ADR-RES ovarian 106%

CN(C)c1ccc2cc3c(cc2c1)Oc1ccccc1N3.[Cl][Zn][Cl]
inactive: SR leukemia 12.5% | RPMI-8226 leukemia 48.9% | OVCAR-8 ovarian 70.2% | OVCAR-4 ovarian 64% | SK-OV-3 ovarian 106% | IGROV1 ovarian 78.5% | OVCAR-3 ovarian 17.6% | HS 578T breast 106% | NCI/ADR-RES ovarian 86.2%

O/N=C1\c2ccccc2-c2ccc(F)cc21
inactive: SR leukemia 91.2% | RPMI-8226 leukemia 85.8% | OVCAR-8 ovarian 102% | OVCAR-5 ovarian 93.8% | OVCAR-4 ovarian 85.8% | SK-OV-3 ovarian 97.3% | IGROV1 ovarian 85.4% | HS 578T breast 120% | NCI/ADR-RES ovarian 107%

NC(=S)N/N=C\c1nccc2c(C(F)(F)F)cccc12
active: SR leukemia -28.6% | RPMI-8226 leukemia -13.9% | IGROV1 ovarian 4.12% | NCI/ADR-RES ovarian 0.716%
inactive: OVCAR-8 ovarian 11.1% | OVCAR-5 ovarian 36% | SK-OV-3 ovarian 11.4% | OVCAR-3 ovarian 15.3%

CC(=O)N1CC(=O)NC1=S
inactive: SR leukemia 91.8% | RPMI-8226 leukemia 101% | OVCAR-8 ovarian 103% | OVCAR-5 ovarian 97.1% | OVCAR-4 ovarian 96.5% | IGROV1 ovarian 105% | OVCAR-3 ovarian 110% | HS 578T breast 102% | NCI/ADR-RES ovarian 104%

Cc1oc2c(C)c3oc(=O)cc(C)c3cc2c1CCl
active: SR leukemia -10%
inactive: RPMI-8226 leukemia 54.4% | OVCAR-8 ovarian 87.1% | OVCAR-5 ovarian 77.3% | SK-OV-3 ovarian 89.1% | IGROV1 ovarian 94.3% | OVCAR-3 ovarian 61.6% | HS 578T breast 77.6% | NCI/ADR-RES ovarian 83.7%

Cc1ccc(N2C(=O)C=CC2=O)cc1
inactive: SR leukemia 66% | RPMI-8226 leukemia 98.8% | OVCAR-8 ovarian 110% | OVCAR-5 ovarian 110% | OVCAR-4 ovarian 107% | SK-OV-3 ovarian 121% | OVCAR-3 ovarian 118% | NCI/ADR-RES ovarian 104%

Nc1nc(N)c2cc(Sc3cccc(C(F)(F)F)c3)ccc2n1
active: SR leukemia -27.1% | RPMI-8226 leukemia 5.83%
inactive: OVCAR-8 ovarian 31% | OVCAR-5 ovarian 45.1% | SK-OV-3 ovarian 63.9% | IGROV1 ovarian 21.9% | OVCAR-3 ovarian 25.4% | HS 578T breast 40.4% | NCI/ADR-RES ovarian 17.7%

COC(=O)c1nc(=S)[nH]c(C(=O)OC)c1C(=O)c1ccc(Cl)c(Cl)c1
inactive: SR leukemia 115% | RPMI-8226 leukemia 105% | OVCAR-8 ovarian 111% | OVCAR-5 ovarian 118% | OVCAR-4 ovarian 104% | SK-OV-3 ovarian 107% | IGROV1 ovarian 112% | OVCAR-3 ovarian 122% | NCI/ADR-RES ovarian 110%

CC(=O)c1c(O)c(C)c(O)c2c1OC1=CC(=O)C(C(C)=O)C(=O)C12C (stereo not given)
inactive: SR leukemia 58% | RPMI-8226 leukemia 41.6% | OVCAR-8 ovarian 92.7% | OVCAR-5 ovarian 88.3% | SK-OV-3 ovarian 98.8% | IGROV1 ovarian 69.9% | NCI/ADR-RES ovarian 63.4%

O=C(CCl)N1c2ccccc2Sc2c1ccc1ccccc21
inactive: SR leukemia 12.9% | RPMI-8226 leukemia 36.1% | OVCAR-8 ovarian 64.2% | OVCAR-5 ovarian 108% | SK-OV-3 ovarian 106% | IGROV1 ovarian 34.4% | OVCAR-3 ovarian 74.3% | HS 578T breast 82.1% | NCI/ADR-RES ovarian 75.3%

Oc1ccccc1N=Cc1ccccc1
inactive: SR leukemia 79.2% | RPMI-8226 leukemia 62.9% | OVCAR-8 ovarian 84% | OVCAR-5 ovarian 104% | OVCAR-4 ovarian 107% | SK-OV-3 ovarian 104% | IGROV1 ovarian 94.5% | OVCAR-3 ovarian 76.2% | NCI/ADR-RES ovarian 84.6%

CC1(C)N=c2cc3c(cc2N1c1ccc(Cl)cc1)=Nc1ccccc1N3c1ccc(Cl)cc1
active: SR leukemia -41.9% | RPMI-8226 leukemia -27.5%
inactive: OVCAR-8 ovarian 21% | OVCAR-5 ovarian 25.5% | OVCAR-4 ovarian 39.1% | SK-OV-3 ovarian 59.4% | OVCAR-3 ovarian 35.9%

Oc1cc(Cl)ccc1Cc1ccc(Cl)cc1O
inactive: SR leukemia 59.1% | RPMI-8226 leukemia 18.7% | OVCAR-8 ovarian 64.6% | OVCAR-4 ovarian 30.1% | SK-OV-3 ovarian 90.8% | IGROV1 ovarian 82.5% | OVCAR-3 ovarian 40.2%

CC12CCC(O)CC1=CCC1C2CCC2(C)C3=NN=CC3CC12 (stereo not given)
inactive: SR leukemia 60.1% | RPMI-8226 leukemia 96.5% | OVCAR-8 ovarian 107% | OVCAR-5 ovarian 106% | OVCAR-4 ovarian 107% | SK-OV-3 ovarian 115% | OVCAR-3 ovarian 116% | HS 578T breast 95.6% | NCI/ADR-RES ovarian 98.6%

N#Cc1c2ccccc2nc2ccccc12
inactive: SR leukemia 103% | RPMI-8226 leukemia 99.3% | OVCAR-8 ovarian 93.9% | OVCAR-4 ovarian 83.2% | SK-OV-3 ovarian 116% | IGROV1 ovarian 108% | OVCAR-3 ovarian 110% | HS 578T breast 103% | NCI/ADR-RES ovarian 100%

Cc1cc(C)c(C#N)c(Sc2nc(C)c([N+](=O)[O-])c(C)c2C#N)n1
inactive: SR leukemia 22.7% | RPMI-8226 leukemia 48.7% | OVCAR-8 ovarian 77.2% | OVCAR-5 ovarian 90.1% | OVCAR-4 ovarian 66.6% | SK-OV-3 ovarian 81.3% | IGROV1 ovarian 82.9% | OVCAR-3 ovarian 68.6% | NCI/ADR-RES ovarian 77.9%

Fc1ccc(NCCS)cc1
inactive: SR leukemia 88.9% | RPMI-8226 leukemia 91% | OVCAR-8 ovarian 103% | OVCAR-5 ovarian 104% | OVCAR-4 ovarian 102% | IGROV1 ovarian 104% | OVCAR-3 ovarian 107% | HS 578T breast 115% | NCI/ADR-RES ovarian 109%

Clc1ccc(Cc2nc3ccccc3s2)cc1
inactive: SR leukemia 84.4% | RPMI-8226 leukemia 101% | OVCAR-8 ovarian 102% | OVCAR-4 ovarian 91% | SK-OV-3 ovarian 128% | IGROV1 ovarian 91.7% | OVCAR-3 ovarian 98.1% | HS 578T breast 100%

COc1cc(-c2ccc(-[n+]3nc(-c4ccc([N+](=O)[O-])cc4)nn3-c3ccc([N+](=O)[O-])cc3)c(OC)c2)ccc1-[n+]1nc(-c2ccc([N+](=O)[O-])cc2)nn1-c1ccc([N+](=O)[O-])cc1
inactive: SR leukemia 40.2% | RPMI-8226 leukemia 27.6% | OVCAR-8 ovarian 30.5% | OVCAR-5 ovarian 59.7% | OVCAR-4 ovarian 53.9% | SK-OV-3 ovarian 47.1% | IGROV1 ovarian 24.5% | OVCAR-3 ovarian 32% | NCI/ADR-RES ovarian 73.4%

— PubChem BioAssay (NCI)
